Compounds with a hit are over-represented: about 19% of the library has one in this group of screens.
DT40 TDP1 no CPT: qHTS for Inhibitors of human tyrosyl-DNA phosphodiesterase 1 (TDP1): qHTS in cells in absence of CPT | DT40 Tdp1-/- hTDP1 cells, no CPT, ATP luminescence, 48 h | Potency, µM (highest dose often 46.2 µM), for inactives: at the highest dose activity change, negative = growth inhibition, hits mostly inhibitors | hit rate 15% among 420,000; further: potency means the concentration at half of the fitted maximal effect; nearly all actives have a fitted effect of over 55% in size
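Camptothecin absent (DMSO only). Human TDP1-complemented DT40 knockout cells, 400 cells/well, 37 °C for minimum 48 hr; ATP measured via CellTiter-Glo, 30 min dark incubation, luminescence.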
IL1B secr inh: qHTS for Inhibitors of Inflammasome Signaling: IL-1-beta AlphaLISA Primary Screen; hit rate 4.7% among 360,000; activity change, % at 57.5 µM; THP-1 LPS/ATP IL-1B secretion, AlphaLISA, 16 h; active compounds read low; in the data active means activity change below about -50%; inconclusive means mostly about -30% to -49%
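Secreted IL-1B measured by AlphaLISA bead assay after 16 h compound exposure of THP-1 cells; compounds (final up to 57.5 uM) added 1 h before LPS (250 ng/mL) and ATP (1.25 mM) stimulation; lower signal means less secretion.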
HT1080 IDH1KD tx: qHTS for induction of synthetic lethality in tumor cells producing 2HG: qHTS for the HT-1080-IDH1KD cell line; Potency, µM (series often up to 46.1 µM), without a hit: at the highest dose activity, negative = toxicity, most hits filed as cytotoxic; HT-1080 IDH1 knockdown viability, ATP luminescence, 48 h; hit rate 2% among 360,000;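 further: potency means the concentration at half of the fitted maximal effect; 0% = DMSO wells and -100% = cell-free medium wells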
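CellTiter-Glo luminescence after 48 h compound exposure at 37 degrees C of IDH1-knockdown HT-1080 cells in 5% FBS RPMI. %Activity scaled between DMSO wells and cell-free media wells, with curves fitted and assigned curve classes.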
HT1080-NT tox: qHTS for induction of synthetic lethality in tumor cells producing 2HG: qHTS for the HT-1080-NT fibrosarcoma cell line | HT-1080-NT fibrosarcoma viability, CellTiter-Glo ATP luminescence, 48 h | hit rate 1.6% among 360,000 | AID 686970, 2013 | Potency, µM (top dose mostly 46.1 µM), for the others: at the highest dose activity, negative = less viability, usual class: cytotoxic;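 further: NT is the 2HG producing partner of a matched IDH1 knockdown line; potency means the concentration at half of the fitted maximal effect; 0% = DMSO-treated cells and -100% = media-only wells without cells; nearly all actives have a fitted effect of over 55% in size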
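Toxicity toward the 2HG-producing NT line was scored as %Activity, normalised to DMSO and no-cell wells, from CellTiter-Glo luminescence after 48 hours' treatment.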
DT40 TDP1 CPT: qHTS for Inhibitors of human tyrosyl-DNA phosphodiesterase 1 (TDP1): qHTS in cells in presence of CPT. hit rate 12% among 420,000. AID 686979, 2013. chicken DT40 Tdp1-/-;hTDP1 cells + 20 nM CPT, ATP luminescence, 48 h. Potency, µM (highest dose often 46.2 µM), for inactives: at the highest dose activity change, negative = growth inhibition, hits mostly inhibitors; further: potency means the concentration at half of the fitted maximal effect; nearly all actives have a fitted effect of over 55% in size
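Chicken DT40 Tdp1-/- cells stably complemented with human TDP1 were seeded at 400 cells/well in medium containing 20 nM camptothecin, exposed to pin-transferred compounds, and grown at 37 °C for at least 48 hr. Viability was read as ATP luminescence.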
The depositor's hits bear a star; ! = not confirmed by another sample; [ ] = remark or other dose. Unless noted, the call rests on the fitted dose curve; in most records, active means well fitted curve in the direction sought with a large enough effect; inconclusive means small, poorly fitted or top-dose-only effect, or another doubt; inactive means no such curve, though single readings can be large; an effect the other way counts as inactive or inconclusive. Unless noted, on the % scale 0 is the no-effect control and ±100 the full control effect.

COc1cc2c(NC3CCN(C)CC3)nc(N3CCCN(C)CC3)nc2cc1OCCOCCN1CCCC1 was read as DT40 TDP1 no CPT 1% and DT40 TDP1 CPT -20%.
CSc1nc(Cl)cc(Nc2ccc(O)cc2)n1 was read as DT40 TDP1 no CPT inconclusive, IL1B secr inh 16, HT1080 IDH1KD tx 13µM*, HT1080-NT tox 16µM* and DT40 TDP1 CPT inconclusive.
CCOC(=O)c1c(C)oc2c(F)c(F)c(F)c(F)c2c1=O was read as DT40 TDP1 no CPT 21µM*, IL1B secr inh -121*, HT1080 IDH1KD tx inconclusive, HT1080-NT tox inconclusive and DT40 TDP1 CPT 16µM*.
Screening Cc1cccc(NC(=O)/C(C#N)=C/c2cccc([N+](=O)[O-])c2)n1 returned DT40 TDP1 no CPT -23%, IL1B secr inh 16, HT1080 IDH1KD tx 3%, HT1080-NT tox 6% and DT40 TDP1 CPT -5%.
For CCSc1nnc(NC(=O)c2csc3c2CCC(C)C3)s1 (stereo not given) the results were DT40 TDP1 no CPT inconclusive, IL1B secr inh 32, HT1080 IDH1KD tx 4%, HT1080-NT tox 8% and DT40 TDP1 CPT 18µM*.
`CC(C)=CCC[C@H](C)CC1Cc2[nH]c(=S)[nH]c(=O)c2C(c2ccc(Cl)cc2)O1` (stereo not given in full) gave DT40 TDP1 no CPT inconclusive, IL1B secr inh -20, HT1080 IDH1KD tx 16µM*, HT1080-NT tox inconclusive and DT40 TDP1 CPT inconclusive.
For CC1CCN(C(=O)c2cccc(NC(=O)c3cccs3)c2)CC1 the results were DT40 TDP1 no CPT -11%, IL1B secr inh -4, HT1080 IDH1KD tx -11%, HT1080-NT tox -1% and DT40 TDP1 CPT -9%.
NC(=S)N=Nc1c(O)n(Cc2ccc(Br)cc2)c2ccccc12 was read as DT40 TDP1 no CPT 4.6µM*, IL1B secr inh 13, HT1080 IDH1KD tx 3.7µM*, HT1080-NT tox inconclusive and DT40 TDP1 CPT 5.2µM*.
CC1CCN(Cc2nc3c(c(=O)n(C)c(=O)n3C)n2CCCc2ccccc2)CC1 was read as DT40 TDP1 no CPT 16µM*, IL1B secr inh -6, HT1080 IDH1KD tx 11%, HT1080-NT tox 0% and DT40 TDP1 CPT inconclusive.
`CC(NC(=O)CNC(=O)c1ccccc1Br)c1cccs1` (stereo not given) gave DT40 TDP1 no CPT 0%, IL1B secr inh 20, HT1080 IDH1KD tx 13%, HT1080-NT tox 0% and DT40 TDP1 CPT 7%.
`Cc1ccc(NC(=O)CSc2ccc(-c3ccccn3)nn2)c(C)c1` gave DT40 TDP1 no CPT inconclusive, IL1B secr inh 9, HT1080 IDH1KD tx 15%, HT1080-NT tox 19% and DT40 TDP1 CPT inconclusive.
COc1cccc(CCNC(=O)C2CCCN(c3ncnc4c3nc3n4CCCCC3)C2)c1OC (stereo not given) was read as DT40 TDP1 no CPT inconclusive, IL1B secr inh 60, HT1080 IDH1KD tx -8%, HT1080-NT tox 3% and DT40 TDP1 CPT -3%.
Screening O=C(c1ccc(-c2nc3ccccc3s2)o1)N1CCN(c2ccccc2O)CC1 returned DT40 TDP1 no CPT 21µM*, IL1B secr inh 20, HT1080 IDH1KD tx 0%, HT1080-NT tox -10% and DT40 TDP1 CPT 23µM*.
For S=C(Nc1ccccc1)Nc1ccc(OCc2ccc(Cl)cc2Cl)cc1 the results were DT40 TDP1 no CPT inconclusive, IL1B secr inh -2, HT1080 IDH1KD tx -11%, HT1080-NT tox -10% and DT40 TDP1 CPT 18µM*.
For COc1cc2c(c(OC)c1OC)-c1c(cc3c(c1OC)OCO3)C1OC2[C@@H](C)[C@H]1C (stereo not given in full) the results were DT40 TDP1 no CPT inconclusive, IL1B secr inh -5, HT1080 IDH1KD tx 5%, HT1080-NT tox 13% and DT40 TDP1 CPT inconclusive.
COc1ccc(-c2nc3ccc(Br)cn3c2Cc2ccccc2)cc1OC was read as DT40 TDP1 no CPT inconclusive, IL1B secr inh -11, HT1080 IDH1KD tx inconclusive, HT1080-NT tox inconclusive and DT40 TDP1 CPT inconclusive.
`COCC(C)N=C1NN=C(c2c[nH]c3ccccc23)CS1` (stereo not given) gave DT40 TDP1 no CPT -21%, IL1B secr inh -80*, HT1080 IDH1KD tx -7%, HT1080-NT tox 1% and DT40 TDP1 CPT -16%.
Screening CN1CCC(=O)N([C@H](COc2ccccc2)Cc2ccccc2)CC1 returned DT40 TDP1 no CPT -4%, IL1B secr inh 21, HT1080 IDH1KD tx -5%, HT1080-NT tox 0% and DT40 TDP1 CPT 19%.
Screening CC(C)OC(=O)/C(C#N)=C/c1cn(C)c2ccccc12 returned DT40 TDP1 no CPT -14%, IL1B secr inh -54*, HT1080 IDH1KD tx -3%, HT1080-NT tox -14% and DT40 TDP1 CPT 3%.
Screening O=C(Cn1c(CO)nc2ccccc21)NCc1ccc2c(c1)OCO2 returned DT40 TDP1 no CPT -15%, IL1B secr inh -9, HT1080 IDH1KD tx 0%, HT1080-NT tox 15% and DT40 TDP1 CPT -9%.
`CCOC(=O)c1ccc(NC(=S)Nc2ccc(C)cc2)cc1` gave DT40 TDP1 no CPT inconclusive, IL1B secr inh -8, HT1080 IDH1KD tx inconclusive, HT1080-NT tox -18% and DT40 TDP1 CPT 1%.
Cc1nn(-c2ccc(Cl)cc2Cl)c(C)c1C(=O)O was read as DT40 TDP1 no CPT -6%, IL1B secr inh 14, HT1080 IDH1KD tx 12%, HT1080-NT tox 15% and DT40 TDP1 CPT 0%.
CCOC(=O)c1cnc2c(C)cc(C)cc2c1Nc1cccc(C(=O)O)c1 was read as DT40 TDP1 no CPT 15µM* and DT40 TDP1 CPT 13µM*.
Screening CN(C)CCNC(=O)Cn1c(=O)c2cccn2c2ccc(F)cc21 returned DT40 TDP1 no CPT 16µM*!, IL1B secr inh inconclusive, HT1080 IDH1KD tx -6%, HT1080-NT tox -2% and DT40 TDP1 CPT 23µM*!.
`CCOc1ccccc1-n1c(SCC(=O)N2CCCc3ccccc32)nnc1-c1cccnc1` gave DT40 TDP1 no CPT inconclusive, IL1B secr inh -12, HT1080 IDH1KD tx 1%, HT1080-NT tox 5% and DT40 TDP1 CPT inconclusive.
`Cc1ccc(NC(=O)c2ncn(CCCNCC3CCCO3)n2)cc1C` (stereo not given) gave DT40 TDP1 no CPT -26%, IL1B secr inh 29, HT1080 IDH1KD tx -5%, HT1080-NT tox -1% and DT40 TDP1 CPT 5%.
Screening Cc1cc(Nc2cc(Cl)cc(Cl)c2)nc(N)n1 returned DT40 TDP1 no CPT 10µM*, IL1B secr inh 27, HT1080 IDH1KD tx -3%, HT1080-NT tox -5% and DT40 TDP1 CPT inconclusive.
For S=C(NCc1ccccc1)NNc1ccccc1 the results were DT40 TDP1 no CPT 5.8µM*, IL1B secr inh 5, HT1080 IDH1KD tx inconclusive, HT1080-NT tox inconclusive and DT40 TDP1 CPT 4.6µM*.

From PubChem
